Reference: PubChem BioAssay (EPA / NIEHS)
Results filed as inconclusive are left out. Active and inactive are the calls of the source. Rule for the calls, unless noted: active = hit-call score of the fitted dose curve at least 0.9, where 1 is the maximum; inconclusive = response in the unintended direction; inactive = score below 0.9.

What was measured:
[1] = TOX21_p53_BLA_p3_viability: Viability Assessment in the Tox21 HCT-116 p53 Agonism Beta-lactamase Assay, Phase 3 (AID 2283593);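 note: cells exposed to compound for 16 h before reading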
Procedure, shortened: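 HCT116 cells, 4000/well, dosed 5 h after plating by pin transfer (217-fold dilution from DMSO stock) and incubated 16 h at 37C, 5% CO2. Viability read as ATP luminescence with CellTiter-Glo after 30 min at room temperature.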

[2] = target: Cellular tumor antigen p53 (Homo sapiens) (UniProt P04637); experiment: TOX21_p53_BLA_p3_ratio: Tox21 HCT-116 p53 Agonism Beta-lactamase Assay, Ratio, Phase 3 (AID 2283596)
Procedure, shortened: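 HCT116 p53-bla cells (4000/well) given compound in DMSO (217-fold dilution) after 5 h, incubated 16 h at 37C. CCF4-AM substrate 2 h at room temperature; 460/530 nm emission ratio, gain fitted against DMSO.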

[3] = target: Cellular tumor antigen p53 (Homo sapiens) (UniProt P04637); experiment: TOX21_p53_BLA_p5_ratio: Tox21 HCT-116 p53 Agonism Beta-lactamase Assay, Ratio, Phase 5 (AID 2283599)
Procedure, shortened: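 HCT-116 p53-bla cells (4000/well) plated 5 h, dosed with compound (217-fold DMSO dilution) for 16 h at 37 C; CCF4-AM substrate 2 h at room temperature. Activity is the 460/530 nm emission ratio (405 nm excitation), fitted in gain-of-signal direction versus DMSO.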

[4] = TOX21_p53_BLA_p5_viability: Viability Assessment in the Tox21 HCT-116 p53 Agonism Beta-lactamase Assay, Phase 5 (AID 2283600)
Procedure, shortened: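 4000 cells/well; 5 h pre-incubation; DMSO compounds pin-transferred, 217-fold dilution; 16 h, 37C/5% CO2; CCF4-AM 2 h RT; CellTiter-Glo 30 min RT; luminescence.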

[5] = target: Cellular tumor antigen p53 (Homo sapiens) (UniProt P04637); experiment: TOX21_p53_BLA_p4_ratio: Tox21 HCT-116 p53 Agonism Beta-lactamase Assay, Ratio, Phase 4 (AID 2283601)
Procedure, shortened: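 HCT-116 p53 beta-lactamase reporter cells (4000/well) preincubated 5 h, then compound (217-fold dilution of DMSO stock) for 16 h at 37C. CCF4-AM substrate added 2 h at room temperature; 460/530 nm emission ratio fitted upward versus DMSO.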

[6] = TOX21_p53_BLA_p4_viability: Viability Assessment in the Tox21 HCT-116 p53 Agonism Beta-lactamase Assay, Phase 4 (AID 2283597);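 note: hits lower the luminescence signal meaning cytotoxicity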
Procedure, shortened: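 Cells plated, 5 h pre-incubation; DMSO compounds pinned (217-fold dilution); 16 h, 37C/5% CO2; CCF4-AM 2 h RT; CellTiter-Glo 30 min RT; luminescence read.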

[7] = CCTE_Deisenroth_AIME_96WELL_CTox_Active: Cytotoxicity Assessment (CTOX) in CCTE's 96-well Estrogen Receptor Transactivation Assay with AIME metabolic competence (metabolism positive), Deisenroth Lab (AID 2284028)
Procedure, shortened: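 Chemicals (0.002–200 uM) were first incubated 2 h with alginate-immobilized phenobarbital/beta-naphthoflavone-induced male rat liver S9; conditioned medium then went onto VM7Luc4E2 cells for 24 h, with viability read by protease-substrate fluorescence, fitted bidirectionally.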

[8] = CCTE_Deisenroth_AIME_96WELL_CTox_Inactive: Cytotoxicity Assessment (CTOX) in CCTE's 96-well Estrogen Receptor Transactivation Assay without AIME metabolic competence (metabolism negative), Deisenroth Lab (AID 2284029)
Procedure, shortened: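 Chemicals (10-point series, 0.002-200 uM) were incubated 2 h with alginate-water microspheres lacking S9. The conditioned medium was then transferred onto VM7Luc4E2 cells for 24 h. Viability was measured by protease-substrate cleavage to a fluorescent probe, with loss of signal fitted bidirectionally; n≥4 experimental replicates.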

[9] = CCTE_Shafer_MEA_dev_firing_rate_mean: CCTE's Neural Network Formation Assay for Mean Firing Rate, Shafer Lab (AID 2284031; active = hit-call score of the fitted dose curve at least 0.9, where 1 is the maximum; inactive = score below 0.9)
Procedure, shortened: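 Primary rat cortical neurons on 48-well, 16-electrode MEAs (PEI-coated, laminin at plating), exposed from day 0 with compound renewed at DIV 5 and 9. Spikes recorded DIV 5, 7, 9, 12; well-mean firing rate collapsed to trapezoidal AUC, loss-of-signal vs DMSO.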

[10] = CCTE_Shafer_MEA_dev_per_burst_spike_percent: CCTE's Neural Network Formation Assay for Percent of Spikes in a Burst, Shafer Lab (AID 2284032; active = hit-call score of the fitted dose curve at least 0.9, where 1 is the maximum; inactive = score below 0.9)
Procedure, shortened: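 Rat primary cortical neurons on 16-electrode MEA wells, dosed from plating day 0 for 12 days with renewal on DIV 5 and 9; spikes-in-bursts percentage averaged over bursting electrodes, collapsed as AUC across days 5, 7, 9, 12; loss direction versus DMSO.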

[11] = CCTE_Shafer_MEA_dev_active_electrodes_number: CCTE's Neural Network Formation Assay for Number of Active Electrodes, Shafer Lab (AID 2284040)
Procedure, shortened: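 Rat cortical primary cultures, 1.5 x 10^5 cells/well, PEI-coated MEA, laminin drop. Continuous exposure DIV 0–12; full media/compound change DIV 5, 9. Readout: electrodes with mean firing ≥5 spikes/min; AUC across days; loss vs DMSO.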

[12] = CCTE_Shafer_MEA_dev_burst_rate: CCTE's Neural Network Formation Assay for Burst Rate, Shafer Lab (AID 2284042; active = hit-call score of the fitted dose curve at least 0.9, where 1 is the maximum; inactive = score below 0.9)
Procedure, shortened: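 Cells plated, treated day 0; recorded DIV 5, 7, 9, 12; fed and re-treated DIV 5, 9. Endpoint: bursts per recording time, active-electrode well mean, trapezoidal AUC, fitted in decreasing direction against DMSO baseline.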

[13] = CCTE_Shafer_MEA_dev_bursting_electrodes_number: CCTE's Neural Network Formation Assay for Number of Bursting Electrodes, Shafer Lab (AID 2284043)
Procedure, shortened: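 Primary rat cortical neurons plated on 16-electrode MEA wells, exposed from day 0 with compound renewed at DIV 5 and 9. Electrodes bursting ≥1 burst per 2 min counted on days 5, 7, 9 and 12; trapezoidal AUC across days, fitted for loss versus DMSO.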

[14] = CCTE_Shafer_MEA_dev_per_burst_interspike_interval: CCTE's Neural Network Formation Assay for Burst Interspike Interval, Shafer Lab (AID 2284044; active = hit-call score of the fitted dose curve at least 0.9, where 1 is the maximum; inactive = score below 0.9;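 note: mean spike spacing inside bursts as AUC over recordings on days 5 7 9 12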)
Procedure, shortened: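 Neurons from rat cortex plated onto PEI-coated MEA wells with laminin […] at 1.5 x 10^5 cells/well, then treated from day 0. Media and compound fully replaced on DIV 5 and 9. Extracellular spontaneous firing recorded four times; interspike interval per burst summarised as AUC.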

[15] = CCTE_Shafer_MEA_dev_burst_duration_mean: CCTE's Neural Network Formation Assay for Mean Burst Duration, Shafer Lab (AID 2284045; active = hit-call score of the fitted dose curve at least 0.9, where 1 is the maximum; inactive = score below 0.9)
Procedure, shortened: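 Primary rat cortical neurons on 48-well 16-electrode MEA plates, exposed from day 0 with renewal at DIV 5 and 9; spontaneous activity recorded on days 5, 7, 9, 12. Well-mean burst duration across bursting electrodes, collapsed as trapezoidal AUC; DMSO baseline.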

[16] = CCTE_Shafer_MEA_dev_inter_network_spike_interval_mean: CCTE's Neural Network Formation Assay for Mean Inter-network Spike Interval, Shafer Lab (AID 2284047; active = hit-call score of the fitted dose curve at least 0.9, where 1 is the maximum; inactive = score below 0.9)
Procedure, shortened: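 Rat cortical cultures, 1.5 x 10^5 cells/well on 48-well MEA plates; continuous exposure days 0–12, medium and compound refreshed DIV 5, 9. Mean time between consecutive network-spike peaks; AUC across DIV 5/7/9/12; DMSO baseline, negative fitting direction.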

[17] = CCTE_Shafer_MEA_dev_network_spike_number: CCTE's Neural Network Formation Assay for Number of Network Spikes, Shafer Lab (AID 2284048; active = hit-call score of the fitted dose curve at least 0.9, where 1 is the maximum; inactive = score below 0.9)
Procedure, shortened: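 Primary rat cortical neurons on PEI/laminin 48-well MEA plates, dosed from plating day 0 for 12 days, renewed at DIV 5 and 9. Network spike counts recorded DIV 5, 7, 9, 12, collapsed as trapezoidal AUC; DMSO baseline.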

[18] = CCTE_Shafer_MEA_dev_network_spike_peak: CCTE's Neural Network Formation Assay for Mean Number of Electrodes in Network Spike, Shafer Lab (AID 2284049; active = hit-call score of the fitted dose curve at least 0.9, where 1 is the maximum; inactive = score below 0.9)
Procedure, shortened: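 Network-spike peak electrode count from recordings on days 5, 7, 9 and 12 was combined as trapezoidal area under the curve. Rat cortical cultures were treated continuously from plating, with compound renewed at each feed (DIV 5, 9); fits versus DMSO.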

[19] = CCTE_Shafer_MEA_dev_spike_duration_mean: CCTE's Neural Network Formation Assay for Mean Spike Duration, Shafer Lab (AID 2284051; active = hit-call score of the fitted dose curve at least 0.9, where 1 is the maximum; inactive = score below 0.9;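 note: mean network spike duration pooled as area under curve over DIV 5 to 12 recordings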)
Procedure, shortened: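 Readout is the average length of network spikes, clustered firing across electrodes, summed over DIV 5, 7, 9 and 12 as area under the curve. Neurons from rat cortex developed networks on MEA plates under continuous 12-day exposure.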

[20] = CCTE_Shafer_MEA_dev_network_spike_duration_std: CCTE's Neural Network Formation Assay for Standard Deviation of Network Spike Duration, Shafer Lab (AID 2284052; active = hit-call score of the fitted dose curve at least 0.9, where 1 is the maximum; inactive = score below 0.9;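 note: area under curve of spike duration SD across recording days 5 to 12; hits are decreases in network spike duration SD versus DMSO vehicle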)
Procedure, shortened: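 Read-out is the trapezoidal area-under-the-curve across recordings made on days 5, 7, 9 and 12, fitted in the negative direction against DMSO baseline. Neurons were primary rat cortical cells treated from day 0, with treatment renewed at each feed.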

[21] = CCTE_Shafer_MEA_dev_per_network_spike_spike_number_mean: CCTE's Neural Network Formation Assay for Mean Number of Spikes in a Network Spike, Shafer Lab (AID 2284053; active = hit-call score of the fitted dose curve at least 0.9, where 1 is the maximum; inactive = score below 0.9)
Procedure, shortened: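 Continuous twelve-day exposure of developing rat cortical networks grown over 16 microelectrodes per well; spontaneous firing is captured at four time points, and the per-network-spike spike number is integrated over development by trapezoidal AUC.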

[22] = CCTE_Shafer_MEA_dev_per_network_spike_spike_percent: CCTE's Neural Network Formation Assay for Percent of Spikes in a Network Spike, Shafer Lab (AID 2284054; active = hit-call score of the fitted dose curve at least 0.9, where 1 is the maximum; inactive = score below 0.9)
Procedure, shortened: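 Rat primary cortical neurons were grown on 48-well MEA plates (16 electrodes/well), exposed from plating day 0 through day 12, with treatment renewed on DIV 5 and 9. Percent of spikes within 0.05 s network-spike peaks was measured, summarised as AUC across days 5, 7, 9, 12.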

[23] = CCTE_Shafer_MEA_dev_LDH: CCTE's Lactate Dehydrogenase Assay for Cytotoxicity in the Neural Network Formation Assay, Shafer Lab (AID 2284068);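 note: exposure for twelve days from plating with re-dosing on DIV 5 and 9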
Procedure, shortened: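 Cytotoxicity companion to network-formation recordings: rat cortical neurons received compound over 12 days of development, re-dosed at DIV 5 and 9 feeds. Viability was inferred from LDH enzyme activity relative to DMSO.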

[24] = CCTE_Shafer_MEA_dev_AB: CCTE's Alamar Blue Assay for Cytotoxicity in the Neural Network Formation Assay, Shafer Lab (AID 2284083);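 note: resazurin reduction fluorescence as viability of cultured neurons; twelve days of exposure from plating with re-dosing on DIV 5 and 9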
Procedure, shortened: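 Fluorescent resazurin reduction serves as the viability read-out, with DMSO as negative control and baseline. Cells were primary rat cortical neurons grown on MEA plates and dosed from day 0 to day 12, treatment renewed on DIV 5 and 9.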

[25] = CCTE_Shafer_MEA_dev_mutual_information_norm: CCTE's Neural Network Formation Assay for Mutual Information Normalization, Shafer Lab (AID 2284091; active = hit-call score of the fitted dose curve at least 0.9, where 1 is the maximum; inactive = score below 0.9)
Procedure, shortened: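 Primary rat cortical neurons on PEI-coated 48-well MEA plates, 1.5 x 10^5 cells/well, exposed from day 0 through day 12 with re-dosing at DIV 5 and 9. Mutual information between electrodes recorded days 5, 7, 9, 12; trapezoidal AUC, loss-of-signal fit versus DMSO.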

Measured: outcome

Chain of Cellular tumor antigen p53 (Homo sapiens) (P04637 whole entry, looked up): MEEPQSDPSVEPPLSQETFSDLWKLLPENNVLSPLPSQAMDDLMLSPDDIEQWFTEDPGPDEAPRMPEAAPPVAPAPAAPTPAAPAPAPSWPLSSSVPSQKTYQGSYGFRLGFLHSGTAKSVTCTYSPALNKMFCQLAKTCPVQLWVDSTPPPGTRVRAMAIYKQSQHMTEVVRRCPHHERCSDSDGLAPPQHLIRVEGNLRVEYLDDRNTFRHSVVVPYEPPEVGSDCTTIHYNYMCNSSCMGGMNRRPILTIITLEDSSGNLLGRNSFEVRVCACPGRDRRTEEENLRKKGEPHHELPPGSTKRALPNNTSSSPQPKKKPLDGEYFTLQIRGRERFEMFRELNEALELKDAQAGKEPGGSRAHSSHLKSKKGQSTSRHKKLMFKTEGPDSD

Nc1ccc(C(=O)NCC(=O)O)cc1
inactive: [1] | [2] | [3] | [4] | [5]

C=CCSSCCC
inactive: [1] | [6]

CC(CC(=O)O)CC(C)(C)C (stereo not drawn)
inactive: [1] | [6]

CC(=O)Nc1ccc(S(=O)(=O)Nc2cc(C)on2)cc1
inactive: [1] | [3] | [4]

CC(O)CCCCn1c(=O)c2c(ncn2C)n(C)c1=O (stereo not drawn)
inactive: [1] | [2] | [3] | [5]

CC(=O)OCC(=O)[C@@]1(O)CC[C@H]2[C@@H]3C[C@H](C)C4=CC(=O)C=C[C@]4(C)[C@H]3[C@@H](O)C[C@@]21C
inactive: [1] | [6] | [3] | [5]

CCNC(=O)[C@@H]1CCCN1C(=O)[C@H](CCCN=C(N)N)NC(=O)[C@H](CC(C)C)NC(=O)[C@@H](CC(C)C)NC(=O)[C@H](Cc1ccc(O)cc1)NC(=O)[C@H](CO)NC(=O)[C@H](Cc1c[nH]c2ccccc12)NC(=O)[C@H](Cc1cnc[nH]1)NC(=O)[C@@H]1CCC(=O)N1
inactive: [1] | [6] | [3]

CCCCC/C=C\C/C=C\CCCCCCCC(=O)NC(C)c1ccccc1 (stereo not drawn)
inactive: [1] | [3] | [5]

O=C(O[C@@H](C(=O)O)[C@@H](OC(=O)c1ccccc1)C(=O)O)c1ccccc1
inactive: [1] | [3] | [4]

c1ccc2c(c1)ccc1c3ccccc3ccc21
not listed: [4] | [6]
inactive: all other assays above

C=CC(=O)NC(C)C
inactive: [1] | [6]

CCCCCCCCCCCCCC=O
inactive: [1] | [3] | [4]

CCNS(=O)(=O)c1ccc(C)cc1
inactive: [1] | [3] | [4] | [5]

CC(C)(C)N(CCO)CCO
inactive: [1] | [2] | [5]

CCC=C1OC(=O)c2ccccc21
inactive: [1] | [3] | [4] | [5]

CS(=O)(=O)O
inactive: [1] | [3]

CN=C(NC#N)Nc1ccc(C2=NNC(=O)CC2C)cc1 (stereo not drawn)
inactive: [1] | [2] | [5]
